Measurements published in PubChem BioAssay.
Active and inactive are the calls of the source. Unless noted, no rule for the calls is given here.

Tests used:
[1] = compound effects on lung adenocarcinoma cell viability – A549, calcein-AM fluorescence, 48 h, basal, profiling panel (AID 1162); conditions: higher = more signal; also: test concentration not given here
[2] = compound effects on differentiated 3T3-L1 adipocyte viability – cell-based, 3T3-L1 adipocytes, calcein-AM fluorescence, 48 h, basal, profiling panel (AID 1163); conditions: 3T3-L1 adipocytes viability, higher = more signal; also: test concentration not given here
[3] = compound effects on hepatocellular carcinoma cell viability – HepG2, calcein-AM fluorescence, 48 h, basal, profiling panel (AID 1164); conditions: higher = more signal; also: test concentration not given here
[4] = compound effects on multiple myeloma cell viability – MM1S, calcein-AM fluorescence, 48 h, basal, profiling panel (AID 1165); conditions: higher = more signal; also: test concentration not given here
[5] = calcein-AM signal in unstimulated myeloma cells – cell-based, calcein-AM fluorescence, 48 h, PK04 Diversity Set, profiling panel (AID 1166); conditions: RPMI8226 myeloma viability, higher = more signal;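 also: cells grown under basal conditions without added stimulus; test concentration not given here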
[6] = JC-1 mitochondrial signal, unstimulated HepG2 cells – cell-based, JC-1 fluorescence, 24 h, 100 nL compound, profiling panel (AID 1167); conditions: HepG2 mitochondrial potential, higher = more signal; also: test concentration not given here
[7] = JC-1 mitochondrial signal, unstimulated adipocytes – cell-based, JC-1 fluorescence, 3T3-L1 adipocytes, 24 h, 100 nL compound, profiling panel (AID 1168); conditions: JC-1 mitochondrial fluorescence, higher = more signal, called active from +8 up or from −8 down; also: test concentration not given here
[8] = JC-1 mitochondrial signal, unstimulated myeloma cells – cell-based, JC-1 fluorescence, RPMI8226, 24 h, 100 nL compound, profiling panel (AID 1169); conditions: JC-1 mitochondrial potential fluorescence, higher = more signal; also: test concentration not given here
[9] = JC-1 mitochondrial signal, unstimulated MM1S myeloma – cell-based, JC-1 fluorescence, 24 h, 100 nL compound, profiling panel (AID 1170); conditions: MM1S mitochondrial potential, higher = more signal; also: test concentration not given here
[10] = resazurin metabolic signal in A549 cells – cell-based, resazurin fluorescence, 24 h, PK04 Diversity Set, profiling panel (AID 1171); conditions: A549 viability, higher = more signal, called active from +8 up or from −8 down; also: test concentration not given here
[11] = resazurin metabolic signal in HepG2 cells – cell-based, resazurin fluorescence, 24 h, PK04 Diversity Set, profiling panel (AID 1172); conditions: HepG2 viability, higher = more signal; also: test concentration not given here
[12] = budding yeast growth changes without added modifier – OD600, strain BY4716, 24 h, basal condition, primary screen (AID 1173); conditions: S. cerevisiae BY4716 growth, OD600, 24 h; higher = more signal, called active from +8 up or from −8 down
[13] = viability profiling in MM1S myeloma cells – cell-based, resazurin fluorescence, basal, 24 h, PK04 Diversity Set, profiling panel (AID 1174); conditions: higher = more signal, called active from +8 up or from −8 down; also: test concentration not given here
[14] = target: Dihydroorotate dehydrogenase (quinone), mitochondrial (Plasmodium falciparum (isolate 3D7)) (UniProt Q08210); assay: inhibition of P. falciparum DHODH – biochemical, C-terminal His tag, absorbance 600 nm, primary screen (AID 1175); conditions: PfDHODH enzyme, DCIP absorbance 600 nm; higher = more signal, called active from +8 up or from −8 down;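 also: recombinant parasite enzyme with a five histidine tag at its C terminus; test concentration not given here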
Sequence of Dihydroorotate dehydrogenase (quinone), mitochondrial (Plasmodium falciparum (isolate 3D7)) (Q08210 whole entry, looked up): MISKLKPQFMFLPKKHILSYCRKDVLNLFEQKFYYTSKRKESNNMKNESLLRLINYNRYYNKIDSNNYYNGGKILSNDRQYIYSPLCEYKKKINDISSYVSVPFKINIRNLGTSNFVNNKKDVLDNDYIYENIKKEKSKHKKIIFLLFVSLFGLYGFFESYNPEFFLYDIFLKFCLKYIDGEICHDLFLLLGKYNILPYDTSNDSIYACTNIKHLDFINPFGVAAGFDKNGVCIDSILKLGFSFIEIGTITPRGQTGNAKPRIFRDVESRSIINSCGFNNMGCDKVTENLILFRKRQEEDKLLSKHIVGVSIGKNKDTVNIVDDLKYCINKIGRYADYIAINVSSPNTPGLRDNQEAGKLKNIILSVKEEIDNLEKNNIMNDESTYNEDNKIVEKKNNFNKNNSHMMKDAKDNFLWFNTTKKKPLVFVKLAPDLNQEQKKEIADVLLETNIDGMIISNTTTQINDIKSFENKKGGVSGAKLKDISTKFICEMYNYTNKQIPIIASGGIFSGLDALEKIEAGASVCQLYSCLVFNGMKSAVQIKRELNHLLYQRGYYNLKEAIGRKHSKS

[15] = inhibition of PAO1 biofilm formation – strain PAO1, LB-PBS medium, absorbance 600 nm, primary screen (AID 1176); also: test concentration not given here; conditions: P. aeruginosa PAO1 growth/biofilm, A600, 12 h; higher = more signal
[16] = growth modulation of vineyard yeast isolate – strain RM11-1a, OD600, basal, 24 h, primary screen (AID 1177);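 also: cultures grown under basal conditions with no added stressor; test concentration not given here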; conditions: S. cerevisiae RM11-1a growth, OD600, 24 h; higher = more signal, called active from +8 up or from −8 down
[17] = growth of efflux-deficient E. coli DRC39 – strain DRC39, OD650, 24 h, E. coli filamentation inducers, primary screen (AID 1178);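 also: growth measured as culture turbidity by optical density at 650 nm; test concentration not given here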; conditions: E. coli DRC39 acrAB, higher = more signal, called active from +8 up or from −8 down
[18] = growth of efflux-deficient E. coli DRC39 – strain DRC39, OD650, 48 h, E. coli filamentation inducers, primary screen (AID 1179);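 also: screen aims at cell division blockers that make cells filament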; conditions: E. coli DRC39 delta-acrAB growth, higher = more signal, called active from +8 up or from −8 down
[19] = viability profiling in RPMI8226 myeloma cells – cell-based, resazurin fluorescence, basal, 24 h, PK04 Diversity Set, profiling panel (AID 1180); conditions: higher = more signal;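 also: RPMI8826 multiple myeloma cell line at 5000 cells per well; test concentration not given here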
[20] = target: E3 ubiquitin-protein ligase XIAP (Homo sapiens) (UniProt P98170); assay: small molecules binding XIAP protein – biophysical, small-molecule microarray, fluorescence 635 nm, primary screen (AID 1181); conditions: higher = more signal;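 also: score merges 667 nm emission and signal to noise over triplicate slides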
Sequence of E3 ubiquitin-protein ligase XIAP (Homo sapiens) (P98170 whole entry, looked up): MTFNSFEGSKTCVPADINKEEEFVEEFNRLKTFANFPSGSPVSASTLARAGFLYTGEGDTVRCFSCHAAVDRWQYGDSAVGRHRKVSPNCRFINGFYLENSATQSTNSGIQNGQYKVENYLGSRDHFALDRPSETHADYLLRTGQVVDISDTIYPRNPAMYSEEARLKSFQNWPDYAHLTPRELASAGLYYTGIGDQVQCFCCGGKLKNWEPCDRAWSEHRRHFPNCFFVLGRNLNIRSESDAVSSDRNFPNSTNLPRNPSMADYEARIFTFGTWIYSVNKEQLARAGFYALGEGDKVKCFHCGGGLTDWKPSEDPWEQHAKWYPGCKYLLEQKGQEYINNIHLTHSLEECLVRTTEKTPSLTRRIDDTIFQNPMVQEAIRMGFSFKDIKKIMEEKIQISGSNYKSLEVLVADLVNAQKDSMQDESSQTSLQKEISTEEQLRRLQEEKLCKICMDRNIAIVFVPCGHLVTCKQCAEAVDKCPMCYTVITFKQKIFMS

SMILES | z-score [1] | z-score [2] | z-score [3] | z-score [4] | z-score [5] | z-score [6] | z-score [7] | z-score [8] | z-score [9] | z-score [10] | z-score [11] | z-score [12] | z-score [13] | composite z-score [14] | z-score [15] | z-score [16] | z-score [17] | z-score [18] | z-score [19] | composite z-score [20]
COCCCN1C(=O)[C@@]2(c3ccc([N+](=O)[O-])cc3)CC(=O)N(CC34CC5CC(CC(C5)C3)C4)[C@@H]2c2ccc(CO)cc21 | 0.555 | -0.731 | 1.07 | 0.657 | 1.12 | 0.722 | 0.0634 (inactive) | 0.25 | -1.87 | -1.25 (inactive) | -0.35 | 1.09 (inactive) | -0.566 (inactive) | -6.02 (inactive) | 0.792 (inactive) | 0.0202 (inactive) | 0.2 (inactive) | 0.334 (inactive) | -0.79 | 0.113
C=C(CCCC)/C(=C/C[C@H](OC(=O)c1ccncc1)c1cccc(OCCO)c1)c1cnc2ccccc2c1 | 1.35 | -0.893 | 0.0815 | -3.37 | -2.3 | 0.99 | -1.16 (inactive) | -0.817 | -0.718 | 0.588 (inactive) | -0.0769 | 0.527 (inactive) | -0.737 (inactive) | -2.67 (inactive) | 0.236 (inactive) | -0.364 (inactive) | -0.566 (inactive) | -0.635 (inactive) | -0.82 | 0.291
C=C1C(=O)C=C2CN(C(=O)c3ccccc3)[C@@](Cc3ccc(OC)cc3)(C(=O)OC)[C@@H]12 | -1.92 | -0.033 | -1.62 | -1.73 | -4.68 | 0.971 | -1.02 (inactive) | -0.908 | -1.74 | -0.701 (inactive) | -0.187 | 1.33 (inactive) | -1.82 (inactive) | 0.046 (inactive) | 0.964 (inactive) | 0.468 (inactive) | -0.624 (inactive) | -0.841 (inactive) | -4.1 | 0.107
COCCOC(=O)N1C(=O)[C@@]2(c3cc(C#CCC(C(=O)OC)C(=O)OC)ccc31)[C@H](C(=O)Nc1nc3ccccc3s1)[C@H]1C(=O)O[C@H](c3ccccc3)[C@H](c3ccccc3)N1[C@@H]2c1ccc(O)cc1 | -0.857 | 0.401 | -0.277 | 0.0422 | -0.23 | -2.45 | -2.24 (inactive) | 0.467 | 0.258 | 0.677 (inactive) | -0.218 | 0.945 (inactive) | -0.0585 (inactive) | 0.863 (inactive) | 0.678 (inactive) | 0.404 (inactive) | 0.378 (inactive) | -0.186 (inactive) | -0.577 | 0.286
CC(C)(C)N1CC=CC23O[C@@H]4C=CCOC(=O)[C@@H]4[C@H]2C(=O)N(CCO)[C@@H]3C1=O (stereo not given in full) | -0.247 | -0.229 | -0.112 | 0.0476 | -0.46 | -0.731 | 0.316 (inactive) | 0.0281 | -0.537 | -0.465 (inactive) | -0.237 | 0.377 (inactive) | -0.0504 (inactive) | -0.0529 (inactive) | -0.994 (inactive) | 0.0505 (inactive) | 0.0531 (inactive) | -0.147 (inactive) | -0.167 | -0.0969
Cc1ccc(S[C@]2(C(=O)NCCCN(C)C)CC(=O)N(C3Cc4ccccc4C3)[C@@H]2c2ccc(CO)cc2I)cc1 | 0.691 | -0.749 | -0.563 | -2.64 | -2.5 | -0.188 | -1.28 (inactive) | -0.201 | -1.09 | 0.471 (inactive) | -0.595 | -3.43 (inactive) | -2.99 (inactive) | 0.505 (inactive) | 0.531 (inactive) | 0.609 (inactive) | -0.605 (inactive) | -0.623 (inactive) | -2.37 | -0.0999
O=C1OCCC=C[C@H]2OC34C=CCN(c5ccc6ccccc6c5)C(=O)[C@H]3N(CCO)C(=O)[C@@H]4C12 (stereo not given in full) | 0.327 | -0.423 | 0.0955 | 0.508 | 0.037 | -0.409 | -0.502 (inactive) | 0.122 | 0.611 | -0.751 (inactive) | 0.523 | -0.783 (inactive) | -1.23 (inactive) | -3.6 (inactive) | 0.345 (inactive) | 0.0789 (inactive) | -1.26 (inactive) | -1.42 (inactive) | -0.796 | -0.248
O=C1O[C@H](Cc2ccccc2)[C@@H]2[C@H]3C=CCCC=C3CN2[C@H]1Cc1ccc(O)cc1 | 0.405 | -0.276 | 0.146 | -3.14 | -0.148 | -2.65 | -0.639 (inactive) | -1.05 | -1.69 | 0.745 (inactive) | 1.28 | -2.92 (inactive) | 0.303 (inactive) | -0.259 (inactive) | 0.118 (inactive) | -0.0533 (inactive) | 0.616 (inactive) | 0.746 (inactive) | -0.095 | 0.269
